# TLR9-MyD88 inh: inhibitors of TLR9-MyD88 association in cells, primary screen, cell-based, CHO, BLA complementation, fluorescence; inhibition, % at 4.98 µM; actives 0.21% (n = 340,000); Toll-like receptor 9 (Homo sapiens) + Myeloid differentiation primary response protein …; CCF4 FRET ratio;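 active = inhibition above the mean over all tested compounds plus 3 SD, cut at about 21% in these data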;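 also: 0% = DMSO only wells and 100% = clavulanate BLA inhibitor control wells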
# TLR4 MyD88 comp: inhibitors of TLR4-MyD88 association in cells, primary screen, cell-based, HeLa CL3-4, BLA complementation, FRET ratio; inhibition, % at 8.4 µM; Toll-like receptor 4 (Homo sapiens) + Myeloid differentiation primary response protein …; HeLa CL3-4 TLR4/MyD88 BLA complementation; actives 0.18% (n = 200,000); in the data active = inhibition above about 25%;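 also: 0% = vehicle and 100% = reference inhibitor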
# Target sequence (O00206 whole entry, looked up): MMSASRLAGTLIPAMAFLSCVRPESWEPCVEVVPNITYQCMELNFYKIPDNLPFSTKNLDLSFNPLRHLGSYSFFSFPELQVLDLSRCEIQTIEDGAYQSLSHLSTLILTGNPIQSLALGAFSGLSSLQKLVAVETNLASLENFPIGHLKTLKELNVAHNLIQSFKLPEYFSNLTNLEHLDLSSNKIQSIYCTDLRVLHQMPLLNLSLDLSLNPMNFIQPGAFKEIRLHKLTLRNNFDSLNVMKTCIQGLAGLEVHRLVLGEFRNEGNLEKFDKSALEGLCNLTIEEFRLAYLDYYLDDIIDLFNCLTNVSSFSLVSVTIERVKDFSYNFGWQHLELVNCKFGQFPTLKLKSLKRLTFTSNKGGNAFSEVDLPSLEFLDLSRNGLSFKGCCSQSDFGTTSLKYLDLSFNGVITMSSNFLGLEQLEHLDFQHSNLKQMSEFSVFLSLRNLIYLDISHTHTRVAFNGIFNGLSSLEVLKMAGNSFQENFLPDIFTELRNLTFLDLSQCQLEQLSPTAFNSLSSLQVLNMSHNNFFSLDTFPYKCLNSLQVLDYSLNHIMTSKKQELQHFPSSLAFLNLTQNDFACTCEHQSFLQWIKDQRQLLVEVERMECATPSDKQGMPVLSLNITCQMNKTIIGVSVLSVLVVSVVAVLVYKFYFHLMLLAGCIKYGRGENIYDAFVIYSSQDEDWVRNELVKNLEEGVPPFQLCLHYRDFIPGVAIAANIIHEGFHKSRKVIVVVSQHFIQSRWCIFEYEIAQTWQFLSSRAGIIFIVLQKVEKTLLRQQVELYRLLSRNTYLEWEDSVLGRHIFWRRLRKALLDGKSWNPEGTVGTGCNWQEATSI
# Target sequence (Q99836 whole entry, looked up): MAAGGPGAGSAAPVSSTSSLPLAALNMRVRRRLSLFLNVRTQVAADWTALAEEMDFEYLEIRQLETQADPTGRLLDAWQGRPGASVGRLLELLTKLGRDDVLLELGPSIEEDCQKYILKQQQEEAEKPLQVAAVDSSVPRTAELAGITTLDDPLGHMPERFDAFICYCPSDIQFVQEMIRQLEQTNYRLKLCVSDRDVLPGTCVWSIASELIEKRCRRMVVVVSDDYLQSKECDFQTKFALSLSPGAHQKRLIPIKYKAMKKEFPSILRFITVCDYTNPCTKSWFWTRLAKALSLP
# Mcl1 Bid PPI: Mcl-1/Bid binding inhibitors, primary screen, biochemical, TR-FRET, 1536-well. Induced myeloid leukemia cell differentiation protein Mcl-1 (Homo sapiens), Q07820. TR-FRET Mcl-1/Bid-Dy647 peptide binding. inhibition, % at 21.7 µM. actives 0.97% (n = 220,000);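 active = compounds that cut the binding signal by more than half at the single screening dose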;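 also: His-tagged Mcl-1 with europium anti-His antibody binding Bid BH3 peptide; 0% = Mcl-1 plus peptide wells and 100% = peptide-only wells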
# NOD2 RIPK2 PPI: NOD2-RIPK2 binding disruptors in cells, primary screen, fluorescence, CHO cells, BLA complementation | Receptor-interacting serine/threonine-protein kinase 2 (Homo sapiens), O43353 | CCF4 ratio | inhibition, % at 4.98 µM | actives 0.38% (n = 360,000) | AID 624267, 2012; in the data active = inhibition above about 21%;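 also: 0% = vehicle only and 100% = reference blocker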
# Mcl1-Noxa inh: Mcl-1/Noxa binding inhibitors, primary screen, biochemical, TR-FRET, 1536-well. inhibition, % at 21.7 µM. Induced myeloid leukemia cell differentiation protein Mcl-1 (Homo sapiens), Q07820. actives 1.5% (n = 220,000). AID 1022, 2008. TR-FRET Mcl-1/Noxa peptide binding, 2 h;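 active = compounds that cut the protein-peptide binding signal by more than 50% relative to plate controls in a single-dose test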;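 also: His-tagged Mcl-1 with rhodamine Noxa BH3 peptide and terbium anti-His antibody; 0% = Mcl-1 plus Noxa peptide wells and 100% = peptide-only wells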
# Mcl-1 Bim block: inhibitors of Bim peptide binding to Mcl-1, primary screen, biochemical, bead-based flow cytometry, multiplex; Induced myeloid leukemia cell differentiation protein Mcl-1 (Homo sapiens), Q07820; Bim peptide-Mcl-1 binding; inhibition, % at 10 µM; actives 0.1% (n = 190,000); AID 1009, 2008; in the data active = inhibition above about 40%;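 also: 0% = no compound tracer wells and 100% = peptide blocker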
# NOD2-RIPK2 conf: NOD2-RIPK2 binding disruptors, retest, confirmation, fluorescence, CHO cells, BLA complementation, triplicate; shares compounds with NOD2 RIPK2 PPI; CCF4 FRET; inhibition, % at 4.98 µM; actives 70% (n = 1,200); AID 624370, 2012;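 active = mean inhibition across replicates above a set limit taken from the earlier primary screen, cut at about 21% in these data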;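 also: 0% = DMSO-only wells and the high end = clavulanate BLA-blocked wells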
# BLA counter: hits BLA reporter in NOD2-RIPK2 inhibitor counterscreen; inhibition, % at 4.98 µM; shares compounds with NOD2 RIPK2 PPI; CHO BLA reporter, CCF4 FRET ratio; actives 57% (n = 1,200);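 active = mean inhibition above the low-control mean inhibition plus three low-control SD, cut at about 11% in these data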;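 also: 0% = DMSO only wells and 100% = clavulanate high control wells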
# The depositor's hits bear a star; / = no result given. Only some compounds are listed: those with a hit (about 1.8% of all), similar ones and a draw of the others.
SMILES,TLR9-MyD88 inh,TLR4 MyD88 comp,Mcl1 Bid PPI,NOD2 RIPK2 PPI,Mcl1-Noxa inh,Mcl-1 Bim block,NOD2-RIPK2 conf,BLA counter
Cc1cc(O)c(C2=Nc3ccccc3SC(c3ccc(Cl)cc3)C2)c(=O)o1 (stereo not drawn),4.5,5.1,-0.2,-2.2,21.1,-3.0,/,/
COc1ccc(NC(=O)C(c2ccc(OC)cc2)n2c(=O)c(-c3cc4ccccc4[nH]3)nc3ccccc32)cc1 (stereo not drawn),/,/,/,44.0*,/,/,40.3*,66.1*
N#Cc1c2ccc(O)cc2n2ccccc12,13.4,3.9,-12.3,22.4*,42.8,11.0,21.0*,26.0*
O=C(OCC(=O)N1CCOCC1)c1cc(F)c(F)cc1Cl,-11.4,/,/,3.4,/,/,/,/
OC[C@@H]1[C@@H](c2ccc(Cl)cc2)C(c2cccc(Cl)c2)=NN1c1ccccc1,1.7,/,/,34.3*,/,/,29.7*,59.4*
O=C(COC(=O)c1ccc(Br)o1)Nc1ccc(N2CCOCC2)cc1,-8.3,/,/,1.5,/,/,/,/
CC(=O)ON=C1C=CC(=C(C#N)c2ccccc2)C=C1,/,/,/,25.7*,/,/,34.6*,8.4
COc1ccc(NS(=O)(=O)c2ccc3ccccc3c2)c2ncccc12,12.6,/,/,28.9*,/,/,30.1*,17.4*
O=C1NC[C@@H](CCCCN2C[C@H](Cc3ccccc3)N(CCc3ccc(O)cc3)C(=O)C2=O)N(Cc2ccccc2)C1=O,/,/,/,-0.1,/,/,/,/
Cc1cccn2c(=O)c(C=O)c(N3CCCCC3)nc12,11.9,4.2,-1.4,-1.9,4.2,4.0,/,/
Cc1cccc2c(N=O)c(O)n(CCc3ccccc3)c12,15.7,/,/,25.9*,/,/,25.1*,13.8*
O=c1[nH]c(=S)[nH]c2sc3c(c12)CCCCCC3,-1.5,/,/,4.2,/,/,/,/
Cc1ccc(/C=[N+](/C)[O-])cc1,-2.5,5.2,-5.3,-7.5,-3.2,-1.0,/,/
O=C(Nc1ccc(F)cc1)c1nn(-c2ccccc2)c(=O)cc1Cl,6.8,5.9,2.0,36.3*,3.5,1.0,39.8*,5.3
CCOc1ccc(OCCCC(=O)Nc2cc(Cl)ccc2-n2cncn2)cc1,6.1,/,/,-5.3,/,/,/,/
COc1ccc(/C=C2/CCC(CN3CCOCC3)C2=O)cc1 (stereo not drawn),-6.2,/,/,33.9*,/,/,91.8*,18.5*
COCCNC(=O)C1(C)CCCN(C(=O)c2ccc3c(c2)CCO3)C1 (stereo not drawn),/,/,/,5.3,/,/,/,/
CCOC(=O)C1(Cc2cccc(Cl)c2)CCCN(C(=O)c2cnn(CC)c2)C1 (stereo not drawn),2.9,/,/,-8.4,/,/,/,/
COc1ccc(CCn2c(=N)c(C(=O)NCc3ccco3)cc3c(=O)n4ccccc4nc32)cc1OC,-6.9,/,/,-5.5,/,/,/,/
[O-]c1c[n+](-c2ccccc2)no1,-5.6,/,-7.1,4.5,-3.9,/,/,/
CSc1ccccc1C(=O)N1CCC2(CC1)CC(=O)c1ccccc1O2,-3.4,/,/,-5.8,/,/,/,/
COc1ccc(/C=C2\SC(=S)N(CCC(=O)Nc3ccc(O)cc3)C2=O)cc1,2.1,/,/,0.8,/,/,/,/
FC(F)(F)c1ccccc1-c1ccc2nncn2c1,/,/,/,23.1*,/,/,-5.8,0.5
O=c1[nH]c2cc3c(cc2cc1CN(CCCO)Cc1nnnn1Cc1ccc(F)cc1)OCO3,8.4,2.8,-14.1,26.1*,4.2,0.0,-3.2,2.4
O=C(CCc1ccccc1)Nc1ccccc1,-10.9,-4.1,-12.8,35.5*,11.9,0.0,-2.3,-1.4
SMILES,TLR9-MyD88 inh,TLR4 MyD88 comp,Mcl1 Bid PPI,NOD2 RIPK2 PPI,Mcl1-Noxa inh,Mcl-1 Bim block,NOD2-RIPK2 conf,BLA counter
CCc1ccc(Nc2n[n+](-c3ccccc3)c(-c3ccc(N(CC)CC)cc3)s2)cc1,11.2,/,/,28.7*,/,/,69.0*,75.6*
COc1cccc(OC)c1C(=O)NC(=S)Nc1ccc2oc(-c3ccncc3)nc2c1,-21.0,-1.7,-30.9,63.9*,0.2,-2.0,-10.2,-1.9
O=C(CSc1ccccn1)Nc1nonc1[N+](=O)[O-],15.0,/,/,31.4*,/,/,13.3,4.9
O=C1/C(=C/C=C/c2ccccc2)Oc2c1ccc(O)c2CN1CCN(CCO)CC1,9.7,/,-23.3,5.6,-22.5,/,/,/
CC(C)(C)OC(=O)NCCCCCNC(=O)c1[nH]cnc1C(=O)N[C@@H](Cc1ccccc1)C(=O)OC(C)(C)C,6.9,/,/,31.0*,/,/,16.2,-9.2
O=c1c2ccc(F)cc2sn1-c1ccccc1,13.8,/,/,36.4*,/,/,46.0*,7.7
COc1cccc(N2CCN(c3ncnc4c3[nH]c3ccc(F)cc34)CC2C)c1 (stereo not drawn),2.8,6.0,-59.1,28.3*,28.4,2.0,14.7,-0.5
CN(CC(=O)Nc1ccccc1Cl)C(=O)COC(=O)c1nc(Cl)c(Cl)c(Cl)c1Cl,15.3,/,/,23.9*,/,/,28.1*,9.3
CN(C)c1ccc(/C=C/C(=O)c2ccc3c(c2)OCO3)cc1,18.9,/,/,54.9*,/,/,48.1*,54.6*
Cc1cc(C)cc(C(=O)OCC(=O)N2CCCCCC2)c1,5.8,/,/,2.8,/,/,/,/
CN1CCN(c2nc(-c3ccccc3O)nc3ccccc23)CC1,-5.8,/,/,-3.8,/,/,/,/
Nc1ccc(S(=O)(=O)NCc2ccccn2)cc1,-5.7,/,/,-8.0,/,/,/,/
O=C(COC(=O)Cn1cc(C(F)(F)F)ccc1=O)NCc1ccccc1,2.2,/,/,-1.7,/,/,/,/
CC(=O)Nc1c(Cl)cnn(-c2ccccc2)c1=O,/,/,/,21.5*,/,/,7.4,-3.6

# Screening results (PubChem BioAssay)
